Legend:
Test in all cases: DAPPL (digital affinity profiling via proximity ligation, sequencing); 10 mM Tris-HCl pH 7.5, 50 mM NaCl, 1 mM DTT, 4% glycerol, room temperature, 30 min; GST-TFs on glutathione beads, 16-mer random dsDNA library, 0.1% formaldehyde crosslink after washing; high values mean tight binding
FLI1 = target: T1, FLI1 (Homo sapiens, UniProt Q01543 1-452); conditions: protein: recombinant; tags: N-terminal GST; dsDNA, one strand shown
T1 sequence: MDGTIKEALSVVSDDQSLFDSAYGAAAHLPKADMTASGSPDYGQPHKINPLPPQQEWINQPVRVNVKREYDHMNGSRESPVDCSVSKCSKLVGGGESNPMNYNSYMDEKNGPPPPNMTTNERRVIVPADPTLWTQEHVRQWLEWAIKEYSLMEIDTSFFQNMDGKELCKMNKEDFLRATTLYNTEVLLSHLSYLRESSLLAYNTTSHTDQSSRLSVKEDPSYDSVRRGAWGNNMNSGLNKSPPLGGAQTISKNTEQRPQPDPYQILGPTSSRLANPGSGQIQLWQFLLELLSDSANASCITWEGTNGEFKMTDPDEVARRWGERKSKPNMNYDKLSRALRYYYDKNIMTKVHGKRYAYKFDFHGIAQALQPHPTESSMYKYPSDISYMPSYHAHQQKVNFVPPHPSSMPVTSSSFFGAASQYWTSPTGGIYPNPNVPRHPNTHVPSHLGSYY
In short: (§1)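 Sequencing on an Illumina NextSeq500 followed washing, crosslinking with 0.1% formaldehyde, proximity ligation (BsaI/T4 ligase, 1 h, 37 °C) and PCR amplification of pools that had been incubated for 30 min at room temperature with 200 nmole of a random double-stranded 16-mer DNA library in Tris/NaCl/DTT/glycerol buffer. Each pool held DNA-barcoded human transcription factors, expressed in yeast as GST fusions and captured on glutathione beads, plus a tag-only sample. Binding signal is a hexamer's read frequency for a factor divided by its frequency in the tag-only sample.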

ELK1 = target: T2, ELK1 (Homo sapiens, UniProt P19419 1-428); conditions: protein: recombinant; tags: N-terminal GST; dsDNA, one strand shown
T2 sequence: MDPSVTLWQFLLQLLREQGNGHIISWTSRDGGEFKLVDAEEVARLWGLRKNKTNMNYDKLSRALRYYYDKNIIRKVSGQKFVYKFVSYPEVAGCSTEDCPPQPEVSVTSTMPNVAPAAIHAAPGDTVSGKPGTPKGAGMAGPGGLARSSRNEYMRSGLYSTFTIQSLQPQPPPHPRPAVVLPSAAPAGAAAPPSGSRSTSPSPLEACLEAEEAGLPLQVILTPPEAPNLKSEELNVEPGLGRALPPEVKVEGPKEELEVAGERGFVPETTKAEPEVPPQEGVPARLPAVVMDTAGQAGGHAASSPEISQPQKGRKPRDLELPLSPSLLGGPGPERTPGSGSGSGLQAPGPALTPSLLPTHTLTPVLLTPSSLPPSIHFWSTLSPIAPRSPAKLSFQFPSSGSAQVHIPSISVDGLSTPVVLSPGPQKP
In short: as §1

GABPA = target: T3, GABPA (Homo sapiens, UniProt Q06546 1-454); conditions: protein: recombinant; tags: N-terminal GST; dsDNA, one strand shown
T3 sequence: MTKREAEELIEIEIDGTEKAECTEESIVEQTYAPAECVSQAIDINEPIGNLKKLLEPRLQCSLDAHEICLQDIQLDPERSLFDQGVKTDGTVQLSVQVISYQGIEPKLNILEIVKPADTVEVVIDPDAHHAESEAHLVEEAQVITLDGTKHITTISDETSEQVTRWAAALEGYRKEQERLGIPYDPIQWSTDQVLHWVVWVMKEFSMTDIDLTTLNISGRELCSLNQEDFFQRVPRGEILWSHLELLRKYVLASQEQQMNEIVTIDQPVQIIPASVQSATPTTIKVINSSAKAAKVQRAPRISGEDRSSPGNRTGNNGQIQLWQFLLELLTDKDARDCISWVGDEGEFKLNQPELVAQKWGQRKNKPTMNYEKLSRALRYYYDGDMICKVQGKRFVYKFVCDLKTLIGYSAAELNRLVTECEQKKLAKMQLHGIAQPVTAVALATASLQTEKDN
In short: as §1

ERG = target: T4, ERG (Homo sapiens, UniProt P11308 1-479); conditions: protein: recombinant; tags: N-terminal GST; dsDNA, one strand shown
T4 sequence: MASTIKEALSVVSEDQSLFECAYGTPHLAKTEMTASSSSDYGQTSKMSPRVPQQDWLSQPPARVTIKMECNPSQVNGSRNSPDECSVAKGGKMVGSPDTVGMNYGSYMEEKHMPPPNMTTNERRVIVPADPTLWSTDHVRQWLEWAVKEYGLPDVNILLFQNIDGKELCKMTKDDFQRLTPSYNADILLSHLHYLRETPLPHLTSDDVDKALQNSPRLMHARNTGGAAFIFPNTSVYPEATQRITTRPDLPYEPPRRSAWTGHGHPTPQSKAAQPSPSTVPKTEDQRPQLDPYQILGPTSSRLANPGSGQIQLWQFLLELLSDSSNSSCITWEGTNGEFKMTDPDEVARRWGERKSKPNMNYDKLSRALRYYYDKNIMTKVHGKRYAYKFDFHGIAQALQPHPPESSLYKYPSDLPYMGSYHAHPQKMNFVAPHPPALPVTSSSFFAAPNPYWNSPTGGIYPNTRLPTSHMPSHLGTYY
In short: as §1

ELF1 = ELF1 (Homo sapiens, UniProt P32519 1-619); conditions: protein: recombinant; tags: N-terminal GST; dsDNA, one strand shown
In short: as §1

EHF = target: T5, EHF (Homo sapiens, UniProt Q9NZC4 1-300); conditions: protein: recombinant; tags: N-terminal GST; dsDNA, one strand shown
T5 sequence: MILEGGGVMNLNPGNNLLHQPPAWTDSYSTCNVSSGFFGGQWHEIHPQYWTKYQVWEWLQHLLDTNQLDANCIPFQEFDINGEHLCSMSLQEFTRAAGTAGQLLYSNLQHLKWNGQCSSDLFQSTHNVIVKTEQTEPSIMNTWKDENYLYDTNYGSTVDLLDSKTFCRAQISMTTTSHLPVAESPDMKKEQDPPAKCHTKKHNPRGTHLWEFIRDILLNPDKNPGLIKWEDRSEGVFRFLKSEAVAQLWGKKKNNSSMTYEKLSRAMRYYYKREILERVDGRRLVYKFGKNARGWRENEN
In short: as §1

SPI1 = SPI1 (Homo sapiens, UniProt P17947 1-270); conditions: protein: recombinant; tags: N-terminal GST; dsDNA, one strand shown
In short: as §1

SPIB = SPIB (Homo sapiens, UniProt Q01892 1-262); conditions: protein: recombinant; tags: N-terminal GST; dsDNA, one strand shown
In short: as §1

ELK3 = target: T6, ELK3 (Homo sapiens, UniProt P41970 1-407); conditions: protein: recombinant; tags: N-terminal GST; dsDNA, one strand shown
T6 sequence: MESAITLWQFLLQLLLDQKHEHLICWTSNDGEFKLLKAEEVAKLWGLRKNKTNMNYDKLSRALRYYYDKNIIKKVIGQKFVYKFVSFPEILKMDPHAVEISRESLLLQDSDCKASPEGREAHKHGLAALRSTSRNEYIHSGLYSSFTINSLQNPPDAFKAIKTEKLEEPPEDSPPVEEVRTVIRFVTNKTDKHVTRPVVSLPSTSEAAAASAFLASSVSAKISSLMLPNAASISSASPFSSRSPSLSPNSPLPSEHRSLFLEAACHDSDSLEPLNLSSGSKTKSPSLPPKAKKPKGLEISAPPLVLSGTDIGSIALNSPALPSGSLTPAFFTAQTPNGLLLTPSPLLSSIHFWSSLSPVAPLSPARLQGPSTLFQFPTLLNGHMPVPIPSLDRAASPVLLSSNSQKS
In short: as §1

FEV = target: T7, FEV (Homo sapiens, UniProt Q99581 1-238); conditions: protein: recombinant; tags: N-terminal GST; dsDNA, one strand shown
T7 sequence: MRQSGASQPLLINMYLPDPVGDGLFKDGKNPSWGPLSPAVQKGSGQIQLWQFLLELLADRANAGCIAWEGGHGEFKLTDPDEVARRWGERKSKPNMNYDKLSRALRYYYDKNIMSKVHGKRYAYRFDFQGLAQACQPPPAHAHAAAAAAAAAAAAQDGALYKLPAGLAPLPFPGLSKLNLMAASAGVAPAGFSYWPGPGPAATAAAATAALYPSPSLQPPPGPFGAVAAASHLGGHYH
In short: as §1

ETV5 = ETV5 (Homo sapiens, UniProt P41161 1-510); conditions: protein: recombinant; tags: N-terminal GST; dsDNA, one strand shown
In short: as §1

HSF1 = HSF1 (Homo sapiens, UniProt Q00613 1-529); conditions: protein: recombinant; tags: N-terminal GST; chain copies: 3; dsDNA, one strand shown
In short: as §1

SPIC = target: T8, SPIC (Homo sapiens, UniProt Q8N5J4 1-248); conditions: protein: recombinant; tags: N-terminal GST; dsDNA, one strand shown
T8 sequence: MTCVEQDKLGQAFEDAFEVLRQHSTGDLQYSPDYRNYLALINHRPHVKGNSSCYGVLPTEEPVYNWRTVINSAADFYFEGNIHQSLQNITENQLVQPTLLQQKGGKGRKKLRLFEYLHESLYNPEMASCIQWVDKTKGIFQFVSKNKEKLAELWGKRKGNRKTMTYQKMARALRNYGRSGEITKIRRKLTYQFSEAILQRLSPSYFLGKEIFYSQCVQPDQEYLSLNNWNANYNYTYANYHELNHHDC
In short: as §1

ELF4 = ELF4 (Homo sapiens, UniProt Q99607 1-663); conditions: protein: recombinant; tags: N-terminal GST; dsDNA, one strand shown
In short: as §1

ELK4 = target: T9, ELK4 (Homo sapiens, UniProt P28324-2 1-405); conditions: protein: recombinant; tags: N-terminal GST; dsDNA, one strand shown
T9 sequence: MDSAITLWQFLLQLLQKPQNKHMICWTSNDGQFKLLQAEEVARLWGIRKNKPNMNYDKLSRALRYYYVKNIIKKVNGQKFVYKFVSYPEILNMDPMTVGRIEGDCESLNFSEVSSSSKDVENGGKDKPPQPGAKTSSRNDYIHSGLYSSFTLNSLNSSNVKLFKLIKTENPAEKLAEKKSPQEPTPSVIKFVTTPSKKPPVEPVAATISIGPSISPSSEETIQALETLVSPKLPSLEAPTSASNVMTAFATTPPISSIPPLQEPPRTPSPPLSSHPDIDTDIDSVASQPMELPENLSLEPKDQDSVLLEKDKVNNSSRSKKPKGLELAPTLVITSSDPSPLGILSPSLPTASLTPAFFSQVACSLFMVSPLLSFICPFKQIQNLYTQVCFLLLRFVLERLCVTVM
In short: as §1

ETV2 = target: T10, ETV2 (Homo sapiens, UniProt O00321 1-342); conditions: protein: recombinant; tags: N-terminal GST; dsDNA, one strand shown
T10 sequence: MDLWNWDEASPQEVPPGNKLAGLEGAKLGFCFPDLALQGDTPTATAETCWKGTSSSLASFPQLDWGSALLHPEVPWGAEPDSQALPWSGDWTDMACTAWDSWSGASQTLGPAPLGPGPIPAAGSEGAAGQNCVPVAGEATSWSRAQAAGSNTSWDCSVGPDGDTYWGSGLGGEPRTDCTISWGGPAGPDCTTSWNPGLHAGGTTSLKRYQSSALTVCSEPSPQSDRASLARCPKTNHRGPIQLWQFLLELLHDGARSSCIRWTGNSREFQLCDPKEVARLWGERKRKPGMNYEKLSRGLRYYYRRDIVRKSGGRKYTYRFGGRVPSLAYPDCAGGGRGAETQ
In short: as §1

ELF3 = target: T11, ELF3 (Homo sapiens, UniProt P78545 1-371); conditions: protein: recombinant; tags: N-terminal GST; dsDNA, one strand shown
T11 sequence: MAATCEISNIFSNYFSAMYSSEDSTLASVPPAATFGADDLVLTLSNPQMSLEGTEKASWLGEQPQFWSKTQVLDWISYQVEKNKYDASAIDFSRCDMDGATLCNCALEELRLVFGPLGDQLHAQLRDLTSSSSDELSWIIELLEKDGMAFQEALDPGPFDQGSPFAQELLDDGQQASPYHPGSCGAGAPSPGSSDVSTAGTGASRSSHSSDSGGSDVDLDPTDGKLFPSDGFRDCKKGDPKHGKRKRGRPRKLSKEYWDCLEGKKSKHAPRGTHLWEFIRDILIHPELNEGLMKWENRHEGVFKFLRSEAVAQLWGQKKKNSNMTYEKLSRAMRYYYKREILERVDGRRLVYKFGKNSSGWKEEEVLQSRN
In short: as §1

CRX = CRX (Homo sapiens, UniProt O43186 1-299); conditions: protein: recombinant; tags: N-terminal GST; dsDNA, one strand shown
In short: as §1

ETV1 = ETV1 (Homo sapiens, UniProt P50549 1-477); conditions: protein: recombinant; tags: N-terminal GST; dsDNA, one strand shown
In short: as §1

ETV5, sequence (P41161 whole entry): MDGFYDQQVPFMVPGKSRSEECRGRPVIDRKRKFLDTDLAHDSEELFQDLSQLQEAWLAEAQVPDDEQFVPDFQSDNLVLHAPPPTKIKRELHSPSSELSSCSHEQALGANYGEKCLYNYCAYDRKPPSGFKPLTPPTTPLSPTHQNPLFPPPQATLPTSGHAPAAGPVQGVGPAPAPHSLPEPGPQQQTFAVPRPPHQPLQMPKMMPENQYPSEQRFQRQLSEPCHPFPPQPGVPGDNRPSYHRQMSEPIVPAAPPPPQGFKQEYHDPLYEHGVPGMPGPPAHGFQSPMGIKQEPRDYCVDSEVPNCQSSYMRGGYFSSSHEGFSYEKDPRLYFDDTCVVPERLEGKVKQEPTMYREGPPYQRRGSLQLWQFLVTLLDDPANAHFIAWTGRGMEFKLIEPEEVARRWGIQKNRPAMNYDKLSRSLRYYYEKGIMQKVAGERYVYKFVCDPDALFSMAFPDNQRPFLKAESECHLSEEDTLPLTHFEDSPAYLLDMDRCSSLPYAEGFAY
ELF1, sequence (P32519 whole entry): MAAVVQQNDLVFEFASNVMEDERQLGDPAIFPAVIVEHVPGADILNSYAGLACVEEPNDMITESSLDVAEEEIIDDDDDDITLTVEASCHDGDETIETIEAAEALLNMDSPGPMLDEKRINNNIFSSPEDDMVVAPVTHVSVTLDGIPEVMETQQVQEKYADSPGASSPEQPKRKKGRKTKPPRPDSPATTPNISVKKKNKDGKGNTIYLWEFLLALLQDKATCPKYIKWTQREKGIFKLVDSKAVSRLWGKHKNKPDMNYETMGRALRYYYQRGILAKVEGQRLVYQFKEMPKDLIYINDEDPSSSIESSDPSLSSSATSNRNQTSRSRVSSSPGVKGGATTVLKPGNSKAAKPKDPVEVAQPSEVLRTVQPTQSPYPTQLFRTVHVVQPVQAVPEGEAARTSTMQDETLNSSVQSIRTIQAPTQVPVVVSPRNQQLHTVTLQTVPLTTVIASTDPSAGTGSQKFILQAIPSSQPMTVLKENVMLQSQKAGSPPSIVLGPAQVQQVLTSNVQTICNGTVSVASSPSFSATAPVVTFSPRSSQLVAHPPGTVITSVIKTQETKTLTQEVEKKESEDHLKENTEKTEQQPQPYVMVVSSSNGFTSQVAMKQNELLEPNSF
HSF1, sequence (Q00613 whole entry): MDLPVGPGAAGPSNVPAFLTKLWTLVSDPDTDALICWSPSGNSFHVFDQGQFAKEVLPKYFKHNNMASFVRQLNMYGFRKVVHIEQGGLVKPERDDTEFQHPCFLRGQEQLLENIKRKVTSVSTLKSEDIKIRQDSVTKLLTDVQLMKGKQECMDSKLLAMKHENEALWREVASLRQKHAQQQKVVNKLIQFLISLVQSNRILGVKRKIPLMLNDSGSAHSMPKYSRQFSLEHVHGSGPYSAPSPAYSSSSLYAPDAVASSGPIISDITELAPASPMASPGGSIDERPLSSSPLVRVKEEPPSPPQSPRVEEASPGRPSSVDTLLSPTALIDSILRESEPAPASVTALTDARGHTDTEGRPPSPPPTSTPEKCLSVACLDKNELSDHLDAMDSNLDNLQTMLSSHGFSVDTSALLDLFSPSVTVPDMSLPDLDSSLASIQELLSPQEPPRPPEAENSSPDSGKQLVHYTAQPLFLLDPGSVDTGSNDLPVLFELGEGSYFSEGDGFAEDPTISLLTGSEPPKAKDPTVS
ETV1, sequence (P50549 whole entry): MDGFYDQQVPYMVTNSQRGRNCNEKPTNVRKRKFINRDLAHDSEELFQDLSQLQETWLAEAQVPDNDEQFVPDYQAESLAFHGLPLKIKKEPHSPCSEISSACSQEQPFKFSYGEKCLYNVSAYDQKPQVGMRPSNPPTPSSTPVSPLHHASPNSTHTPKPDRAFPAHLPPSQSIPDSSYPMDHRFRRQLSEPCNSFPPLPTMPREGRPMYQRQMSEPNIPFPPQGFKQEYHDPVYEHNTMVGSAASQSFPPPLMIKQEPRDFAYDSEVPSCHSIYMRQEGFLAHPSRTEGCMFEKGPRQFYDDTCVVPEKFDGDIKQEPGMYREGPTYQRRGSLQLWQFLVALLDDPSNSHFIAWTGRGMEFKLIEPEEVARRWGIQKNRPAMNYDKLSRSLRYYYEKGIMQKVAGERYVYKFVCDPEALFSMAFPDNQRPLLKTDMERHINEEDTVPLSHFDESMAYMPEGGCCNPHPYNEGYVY
CRX, sequence (O43186 whole entry): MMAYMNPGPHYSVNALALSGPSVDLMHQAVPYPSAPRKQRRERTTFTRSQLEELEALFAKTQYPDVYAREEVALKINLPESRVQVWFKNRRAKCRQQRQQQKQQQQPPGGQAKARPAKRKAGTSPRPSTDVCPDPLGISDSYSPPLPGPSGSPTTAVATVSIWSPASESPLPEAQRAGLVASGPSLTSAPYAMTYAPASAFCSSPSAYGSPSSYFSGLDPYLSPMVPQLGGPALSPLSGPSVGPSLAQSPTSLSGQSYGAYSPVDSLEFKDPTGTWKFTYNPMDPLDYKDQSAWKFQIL
ELF4, sequence (Q99607 whole entry): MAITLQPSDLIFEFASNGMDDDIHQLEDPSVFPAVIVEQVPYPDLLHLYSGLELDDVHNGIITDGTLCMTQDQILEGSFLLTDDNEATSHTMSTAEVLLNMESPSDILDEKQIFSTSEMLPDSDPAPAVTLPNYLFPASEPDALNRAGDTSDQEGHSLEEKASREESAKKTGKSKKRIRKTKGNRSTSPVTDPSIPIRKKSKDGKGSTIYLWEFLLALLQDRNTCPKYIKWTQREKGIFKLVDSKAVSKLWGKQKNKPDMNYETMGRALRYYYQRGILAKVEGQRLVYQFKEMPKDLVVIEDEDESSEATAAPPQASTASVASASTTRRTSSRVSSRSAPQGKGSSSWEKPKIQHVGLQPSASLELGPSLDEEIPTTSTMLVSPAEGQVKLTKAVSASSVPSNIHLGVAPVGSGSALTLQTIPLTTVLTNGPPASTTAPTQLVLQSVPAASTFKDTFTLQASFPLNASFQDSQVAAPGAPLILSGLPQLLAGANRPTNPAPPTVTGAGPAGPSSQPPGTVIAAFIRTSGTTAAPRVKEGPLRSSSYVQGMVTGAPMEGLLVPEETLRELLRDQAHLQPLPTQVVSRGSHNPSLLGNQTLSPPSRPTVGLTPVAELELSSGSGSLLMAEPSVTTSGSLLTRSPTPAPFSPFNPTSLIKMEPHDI
SPIB, sequence (Q01892 whole entry): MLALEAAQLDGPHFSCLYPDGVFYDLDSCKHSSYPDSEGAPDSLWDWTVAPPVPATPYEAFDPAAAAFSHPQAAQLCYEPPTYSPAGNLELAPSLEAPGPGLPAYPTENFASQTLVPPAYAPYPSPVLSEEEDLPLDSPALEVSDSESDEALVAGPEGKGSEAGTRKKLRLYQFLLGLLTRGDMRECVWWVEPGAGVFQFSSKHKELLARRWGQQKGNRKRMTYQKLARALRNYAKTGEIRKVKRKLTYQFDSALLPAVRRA

For GTTATT, the binding signal (FLI1) was 1.16 fold enrichment (6-mer frequency, TF over GST control), the binding signal (ELK1) was 1.23 fold enrichment (6-mer frequency, TF over GST control) and the binding signal (GABPA) was 1.17 fold enrichment (6-mer frequency, TF over GST control). The binding signal (ERG) was 1.15 fold enrichment (6-mer frequency, TF over GST control), the binding signal (ELF1) was 1.05 fold enrichment (6-mer frequency, TF over GST control) and the binding signal (EHF) was 1.08 fold enrichment (6-mer frequency, TF over GST control). For the same sequence, the binding signal (SPI1) was 1.28 fold enrichment (6-mer frequency, TF over GST control), the binding signal (SPIB) was 1.09 fold enrichment (6-mer frequency, TF over GST control) and the binding signal (ELK3) was 1.23 fold enrichment (6-mer frequency, TF over GST control). The binding signal (FEV) was 1.08 fold enrichment (6-mer frequency, TF over GST control), the binding signal (ETV5) was 1.26 fold enrichment (6-mer frequency, TF over GST control) and the binding signal (HSF1) was 1.19 fold enrichment (6-mer frequency, TF over GST control). The binding signal (SPIC) was 1.29 fold enrichment (6-mer frequency, TF over GST control), the binding signal (ELF4) was 1.16 fold enrichment (6-mer frequency, TF over GST control) and the binding signal (ELK4) was 1.17 fold enrichment (6-mer frequency, TF over GST control). For the same sequence, the binding signal (ETV2) was 1.27 fold enrichment (6-mer frequency, TF over GST control), the binding signal (ELF3) was 1.22 fold enrichment (6-mer frequency, TF over GST control) and the binding signal (CRX) was 1.32 fold enrichment (6-mer frequency, TF over GST control). The binding signal (ETV1) was 1.12 fold enrichment (6-mer frequency, TF over GST control).
